Hit rate of the full screen: of about 360,000 compounds, about 10,000 (2.8%) were called active. Roughly 4% stayed inconclusive and do not appear here. Calls come from the whole dose curve; as a rule, active = well fitted inhibition curve with a large enough effect; inconclusive = small, poorly fitted or top-dose-only effect; inactive = flat fitted curve, though single readings scatter. This excerpt belongs to a sample that is enriched for actives.
% is set by controls: 0 for no effect and ±100 for the full control effect; potency is the fitted concentration of half-maximal effect.

Chain of Serine/threonine-protein kinase PLK1 (Homo sapiens) (P53350 whole entry, looked up, the tested form may be a part): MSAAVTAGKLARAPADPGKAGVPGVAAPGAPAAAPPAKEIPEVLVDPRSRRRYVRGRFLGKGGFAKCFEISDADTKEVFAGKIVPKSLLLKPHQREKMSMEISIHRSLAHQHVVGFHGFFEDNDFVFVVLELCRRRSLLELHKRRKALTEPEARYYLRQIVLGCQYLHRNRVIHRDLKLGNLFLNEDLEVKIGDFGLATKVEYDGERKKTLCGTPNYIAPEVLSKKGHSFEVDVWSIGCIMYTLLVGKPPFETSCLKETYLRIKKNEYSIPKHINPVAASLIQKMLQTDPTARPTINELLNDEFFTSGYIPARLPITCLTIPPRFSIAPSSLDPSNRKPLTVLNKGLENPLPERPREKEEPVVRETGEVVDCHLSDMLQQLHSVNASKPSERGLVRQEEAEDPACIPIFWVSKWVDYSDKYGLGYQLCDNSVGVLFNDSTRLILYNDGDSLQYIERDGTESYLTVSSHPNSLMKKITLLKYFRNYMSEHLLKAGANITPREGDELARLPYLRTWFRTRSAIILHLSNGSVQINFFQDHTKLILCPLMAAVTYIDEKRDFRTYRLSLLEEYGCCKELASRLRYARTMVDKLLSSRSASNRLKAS

The experiment addresses Serine/threonine-protein kinase PLK1 (Homo sapiens) (UniProt P53350). As to the kind of experiment: qHTS for Inhibitors of PLK1-PDB (polo-like kinase 1 - polo-box domain): Primary Screen. For max response, negative = inhibition: series mostly up to about 57 µM. Note: nearly all actives have a fitted effect of over 65% in size. As to conditions: Plk1 PBD binding of FITC phosphopeptide, fluorescence polarization. The text has this: The polo-like kinase 1 (Plk1) is a member of a conserved subfamily of serine / threonine protein kinases that plays a pivotal roles in cell proliferation. It has a C-terminal non-catalytic region called the polo-box domain (PBD) that plays a crucial role in the subcellular localization of the Plk1. […] Furthermore, depletion of the overexpressed Plk1 by RNAi efficiently induces apoptotic cell death in cancer and reduces tumor growth in mouse xenograft models. Thus, targeting Plk1 is an appealing strategy for anti-cancer therapy. Therefore, this project aimed to screen the Molecular Libraries Small Molecule Repository (MLSMR) using a novel approach to find inhibitors that target the Plk1 PBD instead of the conventional N-terminal catalytic domain. This project employed a fluorescence polarization (FP) assay using a FITC-conjugated phospho-9-mer (p-9-mer) peptide and purified human Plk1 PBD protein. The identified small molecule inhibitors of Plk1 PBD can then further be developed into useful tools for biomedical and clinical research that complements or replaces current relevant disease therapy. NIH Chemical Genomics Center [NCGC] NIH Molecular Libraries Probe Centers Network [MLPCN] MLPCN Grant: MH100728 Assay Submitter (PI): Kyung Lee, NCI
Four microliter of 25 nM FITC-p-9-mer + 60 nM Plk1 PBD in buffer solution (final concentrations 25 nM and 60 nM respectively) or 4 uL of 25 nM FITC-p-9-mer (final concentration 25 nM) in buffer will be dispensed into a 1,536 Greiner medium-binding black solid plate. Small molecules at final concentrations of 18 nM to 57 uM and positive control phospho-9-mer (sequence: Ac-PPLHSpTAI-NH2) at final concentrations 26 nM to 57 uM and phospho-13-mer (sequence: Ac-[…]pTAI-NH2) at final concentrations of 1 nM to 2.3 uM will be pin-transferred (23 nL) to the plate via a Kalypsys pin-tool robotics equipped with a 1,536-pin array. The reaction plate will be centrifuged for 1 min at 1000 rpm and incubated at room temperature for 10 min. The FITC fluorescence signals will be read using the PerkinElmer ViewLux plate reader at 480 / 20 nm excitation and 540 / 20 nm S and P polarization emission wavelengths. Reagent bottles will be kept submerged into 4 °C recirculating chiller bath and all liquid lines will be covered with aluminum foil to minimize degradation. Library plates will be screened starting from the lowest to the highest concentrations to minimize compound carryover. Vehicle only plates, with DMSO being pin-transferred instead of compound solutions, will be included regularly throughout the screen to record any systematic shifts in assay signal.
(In general: In qHTS, concentration-response curves come from the screen itself.)
As for `COCCn1c(SCC(=O)Nc2nc(C)cs2)nnc1C(C)C`, the max response, negative = inhibition is -12.4% (inactive).
Turning to `O=C(NC1CCN(C(=S)Nc2ccc(Cl)cc2)CC1)C1CCCCC1`, the max response, negative = inhibition was -11.1% (inactive).
Same read-out and setting: with `COc1cc(C(O)c2nc(-c3cnn(C)c3)cs2)ccc1F` (stereo not drawn) the figure was -2.35% (inactive); with `CC1(Oc2ccc(Cl)cc2)CCN(Cc2csc3ccccc23)C1` (stereo not drawn), -4.39% (inactive).
`C/C=N/NC(=O)CCCC(=O)N/N=C/C`: the Potency was 29.9 µM (active).
As for `CCN1CCN(CCNC(=O)c2ccc3c(c2)NC(=O)/C(=C\c2cccc(Cl)c2)S3)CC1`, the max response, negative = inhibition was -9.11% (inactive).
With `Cc1cc2c(cc1C)N1C(=O)c3cc4ccccc4cc3NC(=O)C1C(=O)N2` (stereo not drawn), the max response, negative = inhibition is -4.16% (inactive).
Same read-out and setting: then `CC/S(CC1CC1(Cl)Cl)=N\S(=O)(=O)c1ccc(C)cc1` (stereo not drawn), with -0.46% (inactive).
Regarding `COCCCNC(NC(=O)c1ccc(OC)cc1)C(Cl)(Cl)Cl` (stereo not drawn), the max response, negative = inhibition was 5.66% (inactive).
Turning to `COc1cccc(CNc2nc(NCc3ccccc3OC)nc3ccsc23)c1`, the max response, negative = inhibition is 5.58% (inactive).
Regarding `CN(C)S(=O)(=O)c1ccc2oc(SCC(=O)Nc3ccccc3F)nc2c1`, the max response, negative = inhibition is -21.2% (inactive).
Regarding `Cc1ccccc1Cn1c(C)c(C(=O)NCc2cccc(C(F)(F)F)c2)sc1=O`, the max response, negative = inhibition is -4.46% (inactive).
Same read-out and setting: then `CC(=O)O[C@H]1c2ccccc2-c2ccccc2[C@@H]1OC(C)=O`, with 1.29% (inactive); and `Nc1ccc2c(c1)C(O)c1ccc(Cl)cc1-2` (stereo not drawn), with -6.61% (inactive).
Still for that read-out and setting: then `CC1(C(=O)NS(=O)(=O)c2cccc(F)c2)CCN1C(=O)c1cccc2ccccc12` (stereo not drawn), with -0.565% (inactive); and `O=C(CSc1nc2cccc(F)c2c(=O)n1-c1ccccc1)Nc1ccc2c(c1)CCC2`, with -2.85% (inactive).
For `O=S1(=O)CC(N2CCN(Cc3ccccc3F)CC2)CN1Cc1cn(Cc2cccc(C(F)(F)F)c2)nn1` (stereo not drawn), the max response, negative = inhibition was -2.54% (inactive).
For `COc1cc(OC)c(C(=S)N2CCCC2)cc1OC`, the Potency was 11.9 µM (active).
Consider `COc1cccc(OC)c1C(=O)NC(=S)Nc1ccc(N2CCOCC2)c(Cl)c1`, for which the max response, negative = inhibition was -8.56% (inactive).
Turning to `COC(=O)[C@@]12C[C@@H](CC(=O)NCCCCc3ccccc3)C(=O)N(CCc3ccc(OC)c(OC)c3)C1=CCC(C)(C)C2`, the max response, negative = inhibition was -6.86% (inactive).
On to `Cc1ccnc(-n2sc3ccccc3c2=O)n1`, for which the Potency is 3.77 µM (active).
Take `CCn1cc(C(=O)N2CCN(C3CCCCC3)CC2)c2cc(OC)c(OC)cc2c1=O`: the Potency is 10.6 µM (active).
Regarding `COc1ccc(-c2cn(-c3ccc(OC)cc3)c(=S)[nH]2)cc1`, the Potency was 21.2 µM (active).
The same measure, in the same setting: then `Cc1ccc(CSCC2Nc3ccc(C(=O)N4CCN(c5ccc(F)cc5)CC4)cc3NC2=O)cc1` (stereo not drawn), with 8.44 µM (active).
On to `Nc1ncnc2c1ncn2[C@@H]1O[C@H](C(=O)N2CCSC2)[C@@H](O)[C@H]1O`, for which the max response, negative = inhibition is -1.36% (inactive).
Take `COc1ccc(-c2c(C#N)cnc(C)c2C)c(O)c1OC`: the max response, negative = inhibition was -12.9% (inactive).
With `O=C(NC1CCCC1)C1c2ccccc2OCC(=O)N1CC(F)(F)F` (stereo not drawn), the max response, negative = inhibition was -3.82% (inactive).
Turning to `CC1=NOC(=O)/C1=C\c1ccccc1`, the Potency was 16.8 µM (active).
As to `CNC(=O)c1ccc(CN(C)C(=O)c2cc(C3CC3)nc3c2cnn3C(C)C)cc1`, the max response, negative = inhibition is -13.7% (inactive).
Take `Cc1sc(NC(=O)C2=COCCO2)c(C#N)c1C`: the Potency was 11.9 µM (active).
In the case of `COc1ccc(S(=O)(=O)N2CCC(C(=O)NCCC(=O)Nc3ccccc3OC)CC2)cc1`, the max response, negative = inhibition was 2.5% (inactive).
Same read-out and setting: then `CCCCCc1c(-c2ccc(OC)c(OC)c2)ncn1CCc1ccccc1OC`, with -4.35% (inactive); and `Cc1sc2ncnc(SCC(=O)NC3CCS(=O)(=O)C3)c2c1C` (stereo not drawn), with -10.2% (inactive).
`Oc1ccccc1N1CCN(c2ncnc3sc(-c4ccccc4)cc23)CC1`: the Potency was 15 µM (active).
For `CN(C)/C=C1\C=C(c2ccccc2)OC1=O`, the max response, negative = inhibition was -6% (inactive).
On to `CCc1nc2c(OCCOc3ccccc3)cccn2c1N(C)C(=O)c1ccccc1F`, for which the max response, negative = inhibition is -11.2% (inactive).
Still for that read-out and setting: with `C=CCn1c(=O)c(C(=O)Nc2ncccc2O)c(O)c2ccccc21` the figure was -22.1% (inactive).
`Cc1cc2nc(-c3ccc(Cl)cc3)c(Cc3cccc(F)c3)n2c(C)c1Br`: the max response, negative = inhibition was -18.5% (inactive).
On to `COc1ccccc1-n1cn[nH]c1=S`, for which the max response, negative = inhibition is -29.4% (inactive).
Same read-out and setting: with `Cc1ccccc1C1=N/C(=C/c2cccnc2)C(=O)O1` the figure was -12.6% (inactive).
Turning to `O=C1Nc2ccc(Br)cc2/C1=N/N=C/C1=C(N2CCOCC2)C(=C\c2ccccc2)/CC1`, the max response, negative = inhibition is -6.57% (inactive).
Turning to `CC(=O)N1CCN(Cc2cc(=O)oc3cc(C)ccc23)CC1`, the max response, negative = inhibition was -2.03% (inactive).
On to `O=C(NCc1cccs1)c1ccc(Br)o1`, for which the max response, negative = inhibition is -4.89% (inactive).

For the origin of these results see PubChem BioAssay AID720504 (National Center for Advancing Translational Sciences (NCATS), 2013).
